PubChem BioAssay (Tox21)
Records with an inconclusive call do not appear. A number with no mark means an inactive call. Active and inactive are the calls of the source. Unless noted, calls follow the shape of the dose curve; as a rule, active = well fitted cell-killing curve with a large enough effect in the repeat runs; inconclusive = weak or mixed curves; inactive = flat fitted curve, though single readings scatter.

Test: qHTS assay to identify small molecule agonists of the progesterone receptor (PR) signaling pathway - cell viability counter screen (AID 1346799; calls by dose curve; also: nearly all actives have a fitted effect of over 45% in size; also: potency is read from the fitted curve at half-maximal effect)
Details: PR-UAS-bla HEK293T viability, CellTiter-Glo luminescence, 16 h; series mostly up to 92.4 µM; activity change, negative = cytotoxicity: at the top concentration
How it was run: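 In parallel with the beta-lactamase readout, cytotoxicity toward PR-UAS-bla HEK293T cells was measured by CellTiter-Glo luminescence following 16 hr compound incubation in 2% charcoal-stripped FBS medium.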
% is scaled to controls: 0 for no effect and ±100 for the full control effect.

Going from CCC1(c2cnc[nH]2)Cc2ccccc2C1 to Clc1ccccc1CN1CCc2sccc2C1, the “activity change, negative = cytotoxicity” value rises from -9.45% [at 42.5 µM] to -1.17% [at 42.5 µM].

First: CCCCN(CCCC)CCC(O)c1cc2c(Cl)cc(Cl)cc2c2cc(C(F)(F)F)ccc12 (configuration not stated)
Second: CN(C)CCCN1c2ccccc2Sc2ccc(C(F)(F)F)cc21
The “activity change, negative = cytotoxicity” value of the first is higher: 6.18% [at 42.5 µM] for the first, 0.429% [at 42.5 µM] for the second.

For CN1[C@@H]2CC[C@H]1CC(OC(=O)C(CO)c1ccccc1)C2 (some centres not stated), the Potency was 61.1 µM (active).
For CCCCCCCC/C=C\CCCCCCCC(=O)N(C)CC(=O)O, the Potency was 68.6 µM (active).
With Cc1c(-c2ccc(O)cc2)n(Cc2ccc(OCCN3CCCCCC3)cc2)c2ccc(O)cc12 the Potency was 29.8 µM (active).
With CC(CN(C)C)CN1c2ccccc2CCc2ccccc21 (configuration not stated) the Potency was 16.8 µM (active).
In the case of CCCCCCCCCCOCC(O)CN (configuration not stated), the Potency is reported as 29.8 µM (active).
With CCN(CC)c1ccc(N)cc1 the Potency was 44.5 µM (active).
With CCN(CC)CCNc1ccc(CO)c2sc3ccccc3c(=O)c12 the Potency was 13.3 µM (active).
For CC(=O)Nc1ccc(O)cc1, the Potency was “inactive”.

Compared with CCCCCCCCCCCC(=O)N(CC)CC, CCCCCCOc1ccc(O)cc1 is lower in “activity change, negative = cytotoxicity” value: 11.1% for the first, -1.35% for the second.

First: CC(O)C#CC(C)O (configuration not stated)
Second: O=Nc1ccc(NO)cc1
The “activity change, negative = cytotoxicity” value of the first is lower: -3.17% for the first, 12.2% for the second.

Test: qHTS assay to identify small molecule antagonists of the TGF-beta/Smad signaling pathway - cell viability counter screen (AID 1346824); also: nearly all actives have a fitted effect of over 50% in size
Details: SBE-bla HEK293T viability, CellTiter-Glo luminescence; series mostly up to 76.8 µM; viability change, negative = cytotoxic: at the top concentration
How it was run: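 Cytotoxicity counter-screen run in the same wells as the beta-lactamase Smad reporter read: CellTiter-Glo luminescence after 30 min at room temperature. HEK 293T SBE-bla cells had 5 hr compound exposure at 37 C with TGF-beta1 (0.25 ng/mL stock).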

First: Oc1c(Br)cc(Br)c2cccnc12
Second: O=C1OC(OC(=O)c2cccnc2Nc2cccc(C(F)(F)F)c2)c2ccccc21 (configuration not stated)
The “viability change, negative = cytotoxic” value of the first is higher: 7.33% [at 35.3 µM] for the first, -10.9% [at 35.3 µM] for the second.

First: CCC1(c2cnc[nH]2)Cc2ccccc2C1
Second: CC(CN(C)C)CN1c2ccccc2CCc2ccccc21 (configuration not stated)
The “viability change, negative = cytotoxic” value of the first is higher: -0.703% [at 35.3 µM] for the first, -0.822% [at 35.3 µM] for the second.

Compared with Nc1ccc2cc3ccc(N)cc3nc2c1, C[n+]1c2cc(N)ccc2cc2ccc(N)cc21 (tested in a mixture with another compound) is higher in “viability change, negative = cytotoxic” value: 12.8% [at 35.3 µM] for the first, 18.3% [at 35.3 µM] for the second.

Going from O=C1c2c(O)ccc(O)c2C(=O)c2c(NCCNCCO)ccc(NCCNCCO)c21 to CCN(CC)CCNc1ccc(CO)c2sc3ccccc3c(=O)c12, the “viability change, negative = cytotoxic” value falls from -3.12% [at 35.3 µM] to -10.7% [at 35.3 µM].

Going from CCCCCCCC/C=C\CCCCCCCC(=O)NCc1ccc(O)c(OC)c1 to CCCCCCCCCCCCCCNCCO, the “viability change, negative = cytotoxic” value rises from -11.6% [at 35.3 µM] to -5.47% [at 35.3 µM].

Compared with CCCCCCCCCCOCC(O)CN (configuration not stated), CCCCN(CCCC)CCC(O)c1cc2c(Cl)cc(Cl)cc2c2cc(C(F)(F)F)ccc12 (configuration not stated) is higher in “viability change, negative = cytotoxic” value: -21.6% [at 35.3 µM] for the first, -16.9% [at 35.3 µM] for the second.

Going from CC(=O)Oc1ccc(C2(c3ccc(OC(C)=O)cc3)C(=O)Nc3ccccc32)cc1 to Cc1cccc(C)c1NC(=O)CN1CCN(CCCC(c2ccc(F)cc2)c2ccc(F)cc2)CC1, the “viability change, negative = cytotoxic” value falls from 1.08% [at 35.3 µM] to -26.1% [at 35.3 µM].

In the case of CN(C)CCCN1c2ccccc2Sc2ccc(C(F)(F)F)cc21, the “viability change, negative = cytotoxic” value is reported as -17.7% [at 35.3 µM].

First: Brc1ccccc1-c1ccccc1
Second: O=C(c1ccccc1)c1cc(Cl)ccc1O
The “viability change, negative = cytotoxic” value of the first is higher: -2.76% for the first, -11.5% for the second.

Going from CCCCCCCC/C=C\CCCCCCCC(=O)N(C)CC(=O)O to CCCCCCCCCCCC(=O)N(CC)CC, the “viability change, negative = cytotoxic” value falls from -1.39% to -13.8%.

Going from COc1ccc2sc(C(=O)Nc3nnn[nH]3)c(OC(C)C)c2c1 to CC(C)c1cccc(C(C)C)c1N1C(=O)c2ccc(O)cc2C1=O, the “viability change, negative = cytotoxic” value falls from 1.04% to -26.2%.

Going from CCCCCCOc1ccc(O)cc1 to O=Nc1ccc(NO)cc1, the “viability change, negative = cytotoxic” value rises from -15.2% to 0.179%.

Going from CCO[Si](CCCSSSSCCC[Si](OCC)(OCC)OCC)(OCC)OCC to C[C@]12CC[C@H]3C(=CCc4cc(O)ccc43)[C@@H]1CCC2=O, the “viability change, negative = cytotoxic” value rises from -8.61% to 2.23%.

In the case of CN1[C@@H]2CC[C@H]1CC(OC(=O)C(CO)c1ccccc1)C2 (some centres not stated), the Potency is reported as “inactive”.
